These results are taken from PubChem BioAssay AID1851 (National Center for Advancing Translational Sciences (NCATS), 2009).

Each structure is given as a SMILES string. Hit rate of the full screen: of about 16,000 compounds, about 5,800 (36%) were called active. Not shown: some 23% with an inconclusive outcome. The call rests on the fitted dose curve; in most records, active means well fitted curve in the direction sought with a large enough effect; inconclusive means small, poorly fitted or top-dose-only effect, or effect the other way; inactive means no such curve, though single readings can be large or run the other way. The list shows a part of the results.
On the % scale 0 is the no-effect control and ±100 the full control effect.

In this assay the target is Cytochrome P450 2C19 (Homo sapiens) (UniProt P33261). Nature of the assay: Cytochrome panel assay with activity outcomes. The settings on record: recombinant CYP, pro-luciferin dealkylation, luminescence, p450-cyp2c19; series mostly up to 57.1 µM; activity, negative = inhibition: at the top concentration.
Sequence of Cytochrome P450 2C19 (Homo sapiens) (P33261 whole entry, looked up): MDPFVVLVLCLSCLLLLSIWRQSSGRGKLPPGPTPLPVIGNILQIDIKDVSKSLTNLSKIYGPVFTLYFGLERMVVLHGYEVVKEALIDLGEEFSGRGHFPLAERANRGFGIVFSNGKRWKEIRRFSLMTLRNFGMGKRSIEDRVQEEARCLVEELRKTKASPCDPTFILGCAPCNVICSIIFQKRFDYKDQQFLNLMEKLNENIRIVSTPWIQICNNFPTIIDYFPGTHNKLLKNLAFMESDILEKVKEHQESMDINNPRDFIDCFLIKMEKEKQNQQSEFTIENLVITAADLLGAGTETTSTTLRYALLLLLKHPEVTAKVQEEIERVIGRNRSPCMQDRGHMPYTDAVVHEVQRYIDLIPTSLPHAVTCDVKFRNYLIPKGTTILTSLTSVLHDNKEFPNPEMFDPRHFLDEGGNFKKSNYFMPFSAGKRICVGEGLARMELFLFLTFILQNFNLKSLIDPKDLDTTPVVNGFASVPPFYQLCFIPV
As to `OC[C@@H]1O[C@@H](N2CCN([C@@H]3O[C@@H](CO)[C@@H](O)[C@H](O)[C@H]3O)CC2)[C@@H](O)[C@H](O)[C@H]1O`, the “activity, negative = inhibition” value was 29.2% [at 11.4 µM] (inactive). One may read the AC50 as the midpoint of the concentration-response curve, whichever way the signal moves. As to `CC(Sc1nc(NCc2ccccc2)nc(N(C)C)n1)C(=O)Nc1ccccc1` (stereo not given), the AC50 was 0.794 µM (active). Consider `NS(=O)(=O)c1ccc(N=Nc2cc3ccccc3c(C(=O)O)c2O)cc1`, for which the “activity, negative = inhibition” value was -28.9% [at 11.4 µM] (inactive). Same read-out and setting: then `Nc1ncnc2c1nc(-c1ccccc1)n2[C@H]1O[C@@H](CO)[C@@H](O)[C@H]1O`, with -0.591% [at 11.4 µM] (inactive).

On to `Cn1c(=O)c2[nH]c(CCCc3ccc([N+](=O)[O-])cc3)nc2n(C)c1=O`, for which the activity, negative = inhibition was 6.48% [at 11.4 µM] (inactive).

Take `CNC(=O)[C@H](C)[C@@H]1C[C@@]1(C)[C@@H](NC(=O)OCc1ccccc1)c1ccccc1`: the AC50 was 0.631 µM (active). Take `O=C(c1cnccn1)N1CCC2(CCCN(Cc3nccs3)C2)CC1`: the AC50 is 15.8 µM (active). The same measure, in the same setting: with `COc1cccc(OC)c1C(=O)NC(=S)N1CCN(c2ccc(C(F)(F)F)cc2[N+](=O)[O-])CC1` the figure was 14.1 µM (active). With `O=C1Oc2ccccc2C2(O)C3CCCCCC3C12` (stereo not given), the concentration at half-maximal activity (AC50) was 1.41 µM (active).

`O=C(c1cccc(F)c1)N1CCC2(CCN(Cc3cc(C(F)(F)F)cc(C(F)(F)F)c3)CC2)CC1`: the “activity, negative = inhibition” value was 22.7% (inactive). As for `CCOc1c(Cl)cc(C(=O)Nc2ccccc2-c2ccccc2)cc1Cl`, the AC50 is 2.51 µM (active).

With `Cc1cccc(C)c1OC[C@@H](N)C(C)C`, the “activity, negative = inhibition” value was -15.9% (inactive).

In the case of `Cc1cccc(NS(=O)(=O)c2c(C)n[nH]c2C)c1`, the AC50 is 7.08 µM (active). `O=C(CSc1nnc(CNc2ccccc2)o1)N1CCCc2ccccc21`: the AC50 is 4.47 µM (active). As to `O=c1c2ccccc2c(-c2ccccc2)nn1-c1ccc(Cl)c(Cl)c1`, the AC50 was 2.51 µM (active). On to `Cc1ccc(C(=O)N2CCN(C3c4cccc5cccc(c45)C3NS(=O)(=O)c3ccccc3)CC2)cc1` (stereo not given), for which the AC50 was 3.16 µM (active). On the same count and under the same terms, with `O=c1cnc2cnc(Oc3ccccc3)nc2n1Cc1ccc(F)cc1` the figure was 2.51 µM (active).

On to `O=C(O)C[C@H](Cc1ccccc1)C(=O)O`, for which the activity, negative = inhibition was -9.67% [at 11.4 µM] (inactive). For `Cc1ccccc1OCC(=O)N/N=C1\CCOc2c(C)cccc21`, the “activity, negative = inhibition” value was -3.29% (inactive). In the case of `Cc1nc2cnc(N3CCN(C)CC3)nc2n(CCc2ccccc2)c1=O`, the AC50 is 5.01 µM (active).

On to `CCOC(=O)C1CCCN(C(=O)CCn2nc(-c3ccccc3)ccc2=O)C1` (stereo not given), for which the “activity, negative = inhibition” value is -29% (inactive). Same read-out and setting: then `COCC(=O)N1CCC[C@@]2(CCN(C(=O)Nc3cccc(F)c3)C2)C1`, with 17.5% (inactive); and `O=C(NC(=S)Nc1cccc(Cl)c1N1CCCC1)c1ccc(-c2cccc([N+](=O)[O-])c2)o1`, with 4.94% (inactive); and `N=C(N)c1ccccc1`, with -22% (inactive). Take `Cc1cc(C)c(S(=O)(=O)N2CCCCC2)c(C)c1N(C)S(=O)(=O)c1ccccc1`: the AC50 is 2.51 µM (active). Same read-out and setting: with `O=c1c(CCc2ccccc2)nc2cnc(Oc3cccc(Cl)c3)nc2n1C[C@H]1CCCO1` the figure was 20 µM (active); with `O=S(Cc1cc(Oc2ccccc2)nc(-c2ccccc2)n1)c1ccccc1` (stereo not given), 2.82 µM (active). The same measure, in the same setting: then `COC(=O)c1ccc(-n2cncn2)c(F)c1`, with 7.08 µM (active); and `O=C(NC1CCN(Cc2ccccc2)CC1)c1ccc(I)cc1`, with 15.8 µM (active). As for `COc1ccc2c(c1)-c1ccccc1S(=O)(=O)N2C`, the AC50 is 14.1 µM (active). For the molecule `CCn1c(SCc2nc3ccccc3[nH]2)nnc1-c1ccc(OC)cc1`, the AC50 was 2.51 µM (active). For the molecule `CCOc1cc(C)ccc1OCc1nnc(SCC(=O)c2cccc([N+](=O)[O-])c2)n1C`, the AC50 was 14.1 µM (active).

On to `C[C@H](Nc1ncnc2sc3c(c12)CCC3)C(=O)O`, for which the “activity, negative = inhibition” value was -27.4% (inactive). On the same count and under the same terms, then `CC(=O)OCCNC(=O)c1cccnc1`, with 25.9% (inactive). With `Cc1nn(-c2ccccc2)c(Cl)c1/C=N/NC(=O)c1ccco1`, the AC50 is 15.8 µM (active).

As to `COCCn1c(=O)c(-c2cccc(C#N)c2)nc2cnc(N(C)C)nc21`, the “activity, negative = inhibition” value was -3.96% (inactive). As to `COC(=O)Cn1c(CN(Cc2ccccc2)Cc2ccccc2)nc2c1c(=O)[nH]c(=O)n2C`, the AC50 was 28.2 µM (active). Same read-out and setting: with `CCOC(=O)CSc1cc(=O)n(C)c2cc(Cl)ccc12` the figure was 4.47 µM (active); with `COc1cc(C2C(C(=O)OCCC#N)=C(C)NC3=C2S(=O)(=O)c2ccccc23)cc(OC)c1OC` (stereo not given), 20 µM (active).

On to `CCCCCCCCn1cc(C(C)=O)c(=O)[nH]c1=O`, for which the AC50 was 17.8 µM (active). Take `NCCc1nc(-c2nc(C(=O)O)cs2)cs1`: the activity, negative = inhibition was -18.8% [at 11.4 µM] (inactive). Take `COc1ccc(C(=S)Nc2ccccc2)cc1`: the AC50 is 3.98 µM (active). Take `CN(C/C=C\c1ccccc1)Cc1cccc2ccccc12`: the AC50 was 0.501 µM (active). Same read-out and setting: with `N#CCCn1c(=O)c(CCc2ccccc2)nc2cnc(Oc3cccc(Cl)c3)nc21` the figure was 6.31 µM (active); with `COc1ccc(OC(=O)c2ccncc2)cc1`, 1.41 µM (active). Take `Cn1cc(-c2nc3cnc(Oc4ccccc4)nc3n(CCC#N)c2=O)c2ccccc21`: the “activity, negative = inhibition” value was -14.4% (inactive). In the case of `COc1ccccc1CN1CCC2(CC1)CCN(C(C)=O)CC2`, the “activity, negative = inhibition” value was 9.85% (inactive). Take `COc1ccc(NC(=O)N2CC3(CCN(C(=O)c4cccn4C)CC3)C2)cc1`: the “activity, negative = inhibition” value was 2.63% (inactive).

Take `N#Cc1cccc(NC(=O)N2CCCC3(CCN(C(=O)c4csnn4)CC3)C2)c1`: the “activity, negative = inhibition” value is 3.09% (inactive).

Regarding `C[C@@]12C(=O)OC(=O)[C@@]1(C)[C@@H]1CC[C@@H]2O1`, the “activity, negative = inhibition” value is -37.1% (inactive). As for `COCc1nnc(NC(=O)c2ccc(S(=O)(=O)N3CCCCCC3)cc2)o1`, the “activity, negative = inhibition” value was -18.3% (inactive). Still for that read-out and setting: then `O=C(c1cc(-c2ccco2)on1)N1CCOCC1`, with -29.1% (inactive). The same measure, in the same setting: with `O=c1c(-c2cc(F)cc(F)c2)nc2cnc(N3CCOCC3)nc2n1C[C@H]1CCCO1` the figure was 2.14% (inactive); with `N[C@@](CC(=O)O)(Cc1ccccc1)C(=O)O`, 22.4% [at 11.4 µM] (inactive).

As for `COc1ccc(/C=C/C(=O)Nc2ccccc2C(=O)N2CCCC2)cc1`, the “activity, negative = inhibition” value is -26.3% (inactive).

In the case of `Cc1ccc(C(=O)NC(=S)NCC(=O)c2ccccc2)cc1`, the “activity, negative = inhibition” value is -26.2% (inactive). As to `CC1(C)CCCN(C(=O)c2coc(=O)c(Br)c2)C1`, the “activity, negative = inhibition” value is -17.6% (inactive).

Take `C=CCNC(=S)Nc1ccc2nc(C)c(C)nc2c1`: the “activity, negative = inhibition” value was -19.7% (inactive). On the same count and under the same terms, then `CC(=O)OC1CCC(OC(C)=O)c2c1n([O-])c(C)c(C)[n+]2=O` (stereo not given), with -13.8% (inactive).

As to `OC[C@@H](O)CN1CCN(c2ccccc2)CC1`, the activity, negative = inhibition was 39.7% [at 25.6 µM] (inactive). On the same count and under the same terms, then `O=C(O)c1c[nH]c2cc(OCc3ccccc3)ccc2c1=O`, with 0.142% [at 11.4 µM] (inactive); and `CO[C@H]1COC(=O)[C@H]2CCCN2C(=O)C/C=C\[C@@H](C)[C@H](OC)COC(=O)C/C=C\[C@@H]1C`, with 19.4% [at 11.4 µM] (inactive). In the case of `COc1ccc(NC(=O)CC2C(=O)N(c3cccc(OC)c3)C(=O)N2C2CCCCC2)cc1` (stereo not given), the AC50 was 8.91 µM (active). For `CN(C)CCCN1CC(C(=O)O)CC1=O` (stereo not given), the “activity, negative = inhibition” value was 4.71% (inactive). Still for that read-out and setting: with `CCN(c1ccccc1)c1cc(NC)[n+](C)c(C)n1` the figure was -3.33% (inactive). `CCn1c2ccccc2c2cc(/C=N/n3cn[nH]c3=S)ccc21`: the AC50 was 3.55 µM (active). For the molecule `Nc1ncnc2c1nc(Br)n2[C@H]1O[C@H]2COP(=O)(O)O[C@H]2[C@@H]1O`, the “activity, negative = inhibition” value is -28.5% (inactive).

As for `CCNc1ncc2nc(-c3cc(F)cc(F)c3)c(=O)n(CCC#N)c2n1`, the “activity, negative = inhibition” value is 14.4% (inactive). Take `COc1ccc2nc(SCC(=O)NN)cc(C)c2c1`: the “activity, negative = inhibition” value was -56.5% (inactive). On the same count and under the same terms, with `Cc1cc(C)c(S(=O)(=O)NNC(=O)C2CCN(Cc3ccccc3)CC2)c(C)c1` the figure was -18.9% (inactive). Regarding `CCOC(=O)[C@@]12C[C@@H]1/C(=N/O)c1ccccc1O2`, the “activity, negative = inhibition” value was -14.2% (inactive). On to `c1ccc(-c2nnc(SCc3nc4ccccc4[nH]3)n2Cc2ccco2)cc1`, for which the AC50 was 2.51 µM (active). For `Oc1c(Br)cc(CN(Cc2cc(Br)c(O)c(Br)c2)C2CCCCC2)cc1Br`, the activity, negative = inhibition is -5.38% [at 11.4 µM] (inactive). Turning to `Cc1nc2cnc(N3CCOCC3)nc2n(CCC#N)c1=O`, the “activity, negative = inhibition” value was -4.01% (inactive). Same read-out and setting: with `Cc1cnc(CNc2cc(-c3ccccc3C)ncn2)cn1` the figure was -37.5% (inactive).

For the molecule `Cc1cc(C)nc(NC(=O)c2cccc([N+](=O)[O-])c2C)n1`, the “activity, negative = inhibition” value is -21.1% (inactive). `O=C(Cc1ccc(Br)cc1)OCC(=O)c1ccc2c(c1)OCCO2`: the AC50 was 15.8 µM (active). As for `COC(=O)N1CCC2(CC1)CN(C(=O)Nc1ccc(OC)cc1)C2`, the AC50 entry is “inactive”.

For the molecule `C1CCc2c(nc3nnnn3c2NC2CCCC2)C1`, the “activity, negative = inhibition” value is -8.75% (inactive).

In the case of `CCN(CC)C(=O)CSc1nnc(-c2ccco2)n1N`, the “activity, negative = inhibition” value is -20.6% (inactive). Same read-out and setting: with `COc1ccc(CNc2cc(-c3ccccc3CN(C)C)ncn2)c(OC)c1` the figure was 4.98% (inactive). `N#Cc1c(-c2ccc3c(c2)OCO3)ccn2nc(-c3cccc(C(F)(F)F)c3)nc12`: the AC50 is 2.51 µM (active). With `COc1ccccc1OCC(=O)N/N=C1/SCC(=O)N1Cc1ccccc1`, the AC50 was 14.1 µM (active). Regarding `COc1cc(-c2nnc(SC/C=C/c3ccccc3)n2N)cc(OC)c1OC`, the AC50 was 15.8 µM (active). On to `O=[N+]([O-])c1ccc(Cl)c(/C=N/N2CCN(Cc3ccccc3)CC2)c1`, for which the AC50 is 17.8 µM (active). For the molecule `Cc1cccc(N(NC(=O)C(C)(C)O)C(=O)c2ccccc2)c1`, the AC50 is 20 µM (active).

On to `C[C@@H]1C[C@H](C)CN(S(=O)(=O)c2cc(Cl)c(Oc3ccc([N+](=O)[O-])cc3Cl)c(Cl)c2)C1`, for which the activity, negative = inhibition was -27.5% [at 11.4 µM] (inactive). On to `O=C(NCC(c1cccnc1)N1CCOCC1)Nc1ccccc1` (stereo not given), for which the AC50 is 17.8 µM (active). Consider `O[C@H](CNc1ccccn1)c1ccccc1`, for which the “activity, negative = inhibition” value was -7.78% [at 11.4 µM] (inactive). `C[N+](C)(C)CCC(=O)c1cccc2ccccc12`: the “activity, negative = inhibition” value was -12.3% (inactive).

As to `Cc1nc2ccccn2c1C(=O)N/N=C/c1ccccc1[N+](=O)[O-]`, the “activity, negative = inhibition” value is -3.18% (inactive). As for `Cc1cc(C)cc(NC(=O)N2CCCC2C(=O)Nc2ccc(-n3cnnn3)c(C)c2)c1` (stereo not given), the AC50 is 0.282 µM (active). In the case of `CC(C)Cn1c(-c2nn(C)cc2Cl)n[nH]c1=S`, the AC50 was 15.8 µM (active).

Consider `CNc1ccc(Br)cc(C(=O)/C=C/c2ccc3c(c2)OCO3)c1=O`, for which the AC50 is 1.78 µM (active).

On to `CN1CCN(c2ncncc2-c2cccnc2)CC1`, for which the “activity, negative = inhibition” value was 25.5% (inactive). On to `CCOC(=O)C1=C(N)n2c(s/c(=C\c3ccco3)c2=O)=C(C(=O)OCC)C1c1ccco1` (stereo not given), for which the AC50 is 8.91 µM (active). The same measure, in the same setting: then `O=C(CC(=O)c1ccncc1)c1ccccc1`, with 0.398 µM (active).

With `Cn1cccc1C(=O)N1CCC2(CC1)CN(C(c1ccccc1)c1ccccc1)C2`, the “activity, negative = inhibition” value was -38.6% (inactive).

Regarding `COc1cccc(Nc2ncc3nc(-c4ccc(F)cc4)c(=O)n(C)c3n2)c1`, the “activity, negative = inhibition” value is 10% (inactive). As for `O=C1c2ccccc2C(=O)N1CCCCN(C(=O)c1ccc([N+](=O)[O-])cc1)c1ccc(Cl)cc1`, the AC50 was 4.47 µM (active).
